# Assay outcomes (PubChem BioAssay)
# These entries were drawn from the full list.
# VCAM1 TNFa pot – enhances TNF alpha induced VCAM1 expression in HUVEC; AID 808; 0.19% of 93,000 active; activation, % at 2 µM; HUVEC TNFa-stimulated VCAM-1 immunofluorescence, high-content imaging; scaled per plate to unstimulated/TNFa-only wells;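 active means activation above the screen mean plus 3 SD, with well images confirming the hit on visual review, cut at about 28% in these data, passing the limit was not always enough; inconclusive means activation above that limit but images do not confirm it; inactive means activation not above that limit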;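 further: signal is the number of cytoplasmic VCAM-1 stained grains per positive cell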
# VCAM1 pot conf – enhancers of VCAM1 induction in HUVEC – imaging, triplicate retest, confirmation | HUVEC TNFa-stimulated VCAM-1 immunofluorescence imaging | 230 tested, under 10 active | activation, % at 2 µM | shares compounds with VCAM1 TNFa pot;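 active means activation above 30% in triplicate retests at 2 µM, then confirmed by visual review of the well images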;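 further: scaled per plate between unstimulated and TNFa-stimulated DMSO control wells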
# An asterisk follows results filed as active; ? = inconclusive.
SMILES,VCAM1 TNFa pot,others
CC1CN(C(NC(=O)C(C)(C)C)C(Cl)(Cl)Cl)CC(C)O1 (stereo unspecified),2,
CCc1nnc(NC(=O)c2cc3c(s2)CCCCC3)s1,9,
O=C(NC(=S)NCCN1CCOCC1)c1cccc(Cl)c1,6,
CCOC(=O)C1C(=O)NC(N2CCCCC2)=NC1c1ccco1 (stereo unspecified),-97,
Cc1cc(C)c(S(=O)(=O)N(C2=NCCS2)S(=O)(=O)c2c(C)cc(C)cc2C)c(C)c1,11,
COc1ccc2c(c1OC)C(=O)OC2CC(=O)c1ccc2c(c1)OCO2 (stereo unspecified),-8,
Cc1ccc(S(=O)(=O)NCCCNC(=O)c2ccccc2)cc1,2,
Cc1ccc(S(=O)(=O)c2c(C)cc(C)nc2Oc2cccc(C(F)(F)F)c2)cc1,-6,
C=CCc1c(C)nc(SC)nc1Nc1ccc(C)cc1,0,
COc1cc2[nH]c(=O)n(CCCCCC(=O)N3CC=C(c4ccccc4)CC3)c(=O)c2cc1OC,-1,
CCS(=O)(=O)N1CCC(C(=O)OCC(=O)c2ccc(Br)cc2)CC1,1,
CCOC(=O)N1CCN(/C=C(\C#N)c2nc3ccccc3s2)CC1,-10,
CC1CN(S(=O)(=O)c2ccc(Cl)c(C(F)(F)F)c2)CC(C)O1 (stereo unspecified),22,
CC1=CN2C(=NC(=O)CC2(C)C(=O)N(CC(=O)NC2CCCC2)c2ccccc2C)C=C1 (stereo unspecified),-8,
O=C(NCc1cccnc1)c1ccc(COc2cccc3ccccc23)o1,8,
CCn1c(CNC(=O)C(C)(C)C)nc2ccccc21,-6,
CCCOc1ccc(C(=O)C(CN2CCOCC2)c2ccccc2)cc1 (stereo unspecified),-50,
Cc1ccc(-c2cc(=O)[nH]c3ccccc23)cc1,18,
CCCCOC(=O)Nc1nc(CC(=O)OCC)cs1,?,VCAM1 pot conf=-7
O=C(O)CSc1nnc(Cn2cnc3ccccc32)n1CCc1ccccc1,-1,
Cc1nc(N2CCN(C(=O)c3ccc(Cl)cc3)CC2)c(C#N)c2c1COC(C)(C)C2,50*,VCAM1 pot conf=-16
Cc1ccc(N2C(=O)c3ccc(C(=O)N4CCN(c5cccc(C)c5C)CC4)cc3C2=O)cc1,-17,
CCCc1[nH]nc2c1C(c1ccc(OC)c(CSC3=NCCS3)c1)C(C#N)=C(N)O2 (stereo unspecified),-5,
Cc1nc2sc(C(c3cccc(F)c3)N3CCCC(C)C3)c(O)n2n1 (stereo unspecified),-2,
COC(=O)C(CC(C)C)NC(=O)c1ccc(F)cc1 (stereo unspecified),8,
SMILES,VCAM1 TNFa pot,others
COC(=O)c1ccc(Oc2nc(NC(C)C)nc(N(C)C)n2)cc1,27,
COc1ccc(-c2cc(O)cc(O)c2)cc1,-1,
COC(=O)C(C)Sc1nnc(-c2ccncc2)o1 (stereo unspecified),-19,
N#Cc1ccccc1Sc1ccccc1C(=O)Nc1ccccc1,1,
COc1ccc(S(=O)(=O)NCC2CCC(C(=O)N3CCC4(CC3)OCCO4)CC2)cc1 (stereo unspecified),?,VCAM1 pot conf=-17
Cc1ccccc1SCC(=O)Nc1cccc(C#N)c1,-27,
O=C(CN1C(=O)c2cccnc2C1=O)c1ccccc1,8,
Clc1cccc(OCCn2cncn2)c1Cl,?,VCAM1 pot conf=-10
CCOC(=O)Cc1csc(NC(=O)CSc2nnnn2-c2ccc(C)cc2C)n1,-3,
CC(OC1=CC(=O)CCC1)C(=O)c1ccccc1 (stereo unspecified),4,
COc1ccc(CCNC(=O)NC23CC4CC(CC(C4)C2)C3)cc1OC,9,
CCN(CC)c1ccc(NC(=O)c2ccc(Br)o2)c(C)c1,8,
CCOC(=O)c1ccc(-n2c(=S)sc3c(=O)[nH]c(C)nc32)cc1,-87,
NC(=O)c1ccccc1OCCOCCOCCOc1ccccc1C(N)=O,18,
CC(=O)Nc1c(C(=O)N2CCCCCC2)cnn1-c1ccccc1Cl,-12,
O=C1OC(Nc2ccc3ncccc3c2)c2ccccc21 (stereo unspecified),-1,
O=C(CC1NC2CCCCC2NC1=O)Nc1cccc(C(F)(F)F)c1 (stereo unspecified),-1,
CN(C)CC(C)(C)CNS(=O)(=O)c1ccc(Cl)c(Cl)c1,5,
C=CCn1c(CCNC(=O)c2ccccc2F)nnc1SCC(=O)Nc1nc(C)cs1,-9,
Cc1ccc(-c2nnc(SCC(=O)CC(=O)Nc3ccccc3)n2C)cc1,5,
COC(=O)c1ccc(C)c(NC(=O)CN(c2ccc3c(c2)OCO3)S(C)(=O)=O)c1,-6,
O=C(NCc1ccco1)c1n[nH]c(=O)c2ccccc12,-5,
Cc1ccc(SCC(=O)NCc2cccnc2)cc1,-8,
COc1cccc(-c2nnn(CC(=O)Nc3cc(OC)c(NC(=O)c4ccco4)cc3OC)n2)c1,3,
O=C(Cn1c(=O)oc2ccccc21)NCc1ccco1,-5,
SMILES,VCAM1 TNFa pot,others
COC(=O)C(NC(=O)c1ccc(C)cc1)(Nc1cccc(C)n1)C(F)(F)F (stereo unspecified),-17,
Cn1c(Cc2ccccc2)nnc1SCC(=O)Nc1ccc2c(c1)OCO2,2,
C1CSC2(N1)C1CC3CC2CC(C1)C31NCCS1 (stereo unspecified),-9,
Nc1sccc1C(=O)c1ccccc1,66*,VCAM1 pot conf=-8
CC(C)Cn1c(SCC(=O)NC(=O)NC2CCCC2)nc2ccccc21,-8,
CSc1nc(C)cc(OCC(=O)n2nc(C)cc2C)n1,8,
CCc1c(C)sc(NC(=O)CC#N)c1C#N,-17,
O=C1C=C(O)CC(c2ccc(Cl)cc2)C1 (stereo unspecified),-3,
COc1cccc(CNC(=O)C2CCN(S(=O)(=O)c3ccc4c(c3)CCC(=O)N4)CC2)c1,-3,
COCCSc1ccccc1C(=O)NCC1CCCO1 (stereo unspecified),?,VCAM1 pot conf=-17
COc1ccc(Br)cc1CN1CCCCCCC1,-32,
CCOc1ccc(C=O)cc1CN1CCCCC1,-95,
COc1ccc2oc(=O)c(C(=O)n3ccc(C)n3)cc2c1,0,
CC(=O)Nc1ccc(S(=O)(=O)N2CCN(C(=O)c3cccnc3)CC2)cc1,6,
CCOC(=O)C(C)c1ccc2cc(OC)ccc2c1 (stereo unspecified),-9,
NC(=O)c1ccccc1N=Cc1ccccn1,40*,VCAM1 pot conf=-13
Cc1nc2ncnn2c(N2CCN(C(=O)Cc3cccs3)CC2)c1C,-1,
Cc1ccc(C(C(=O)NC2CCCCC2)N(Cc2ccco2)C(=O)Cc2c[nH]c3ccccc23)o1 (stereo unspecified),4,
O=C(CNC(=O)c1ccco1)OCc1ccc(Cl)cc1,-23,
O=C(CCC(=O)N1CCc2ccccc21)Nc1ccccc1,5,
CCOc1ccccc1N(CC(=O)N1CCCCCC1)S(C)(=O)=O,2,
Cn1cnnc1SCCNS(=O)(=O)c1ccccc1,7,
CS(=O)(=O)N1CCN(C(=O)c2ccc(Br)s2)CC1,7,
O=C(Cc1ccc(Cl)cc1)Nc1ccc(N2CCN(C(=O)c3ccco3)CC2)c(Cl)c1,-7,
O=C(c1cnn2c1NC(c1ccco1)CC2C(F)(F)F)N1CCN(c2cccc(Cl)c2)CC1 (stereo unspecified),-5,
COc1cccc(-c2nc(=S)c3c(n2CCCO)CCCC3)c1,18,
Cc1nonc1NC(=O)c1ccc(Cl)c(S(=O)(=O)N2CCCCC2)c1,-2,
Cc1nc2ccccc2n1CC(O)COCC1CC=CCC1 (stereo unspecified),?,VCAM1 pot conf=-13
